Source: PubChem (several laboratories)
The list is not random: actives were taken first. Their share in the collection is about 3.3%.
Anthrax LF inh2 = blocks Bacillus anthracis lethal factor protease. hit rate 0.12% among 360,000. multiplex microsphere protease cleavage assay, LF. AID 588501. inhibition, % at 10 µM. P15917; also: plate controls were buffer without enzyme for full effect and enzyme alone for no effect
BoNT A protease = blocks Botulinum neurotoxin A light chain protease; multiplex microsphere protease substrate cleavage, flow cytometry; inhibition, % at 10 µM; hit rate 0.17% among 360,000; AID 588499; also: plate controls were buffer without enzyme for full effect and enzyme alone for no effect
MazF activator = activators of E. coli MazEF toxin-antitoxin RNase; P0AE70; FAM/BHQ RNA-DNA oligo cleavage fluorescence, 5 h; activation, % at 20 µM; hit rate 0.32% among 350,000; AID 504720; in the data active = activation above about 50%
Target sequence (P0AE70 whole entry, looked up): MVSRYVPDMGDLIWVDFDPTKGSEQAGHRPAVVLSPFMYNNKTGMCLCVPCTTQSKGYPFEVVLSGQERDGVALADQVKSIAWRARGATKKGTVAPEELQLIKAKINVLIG
PriA SSB inh = K. pneumoniae PriA-SSBct interaction inhibition. AlphaScreen SSBct-PriA binding, biotinylated peptide. inhibition, % at 33 µM. hit rate 0.6% among 430,000. AID 1272365; in the data active = inhibition mostly above about 37%, no sharp cut-off; inactive = mostly below about 20%;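 also: plate controls were negative control peptide for no effect and reference peptide for full effect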
BoNT-F LC inh = inhibitors of Botulinum neurotoxin F light chain protease. inhibition, % at 10 µM. hit rate 0.22% among 360,000. Multiplex microsphere protease cleavage assay, flow cytometry. AID 588497; in the data active = inhibition above about 35%, passing the limit was not always enough; inconclusive = no clear call, values can overlap the other calls; also: plate controls were buffer without enzyme for full effect and enzyme alone for no effect
Autofluor counter = flagged as autofluorescent in microsphere protease counterscreen | AID 624483 | compound autofluorescence counterscreen, microsphere flow cytometry; hits give high values | fluorescence intensity (concentration not given with the values) | hit rate 3.1% among 360,000; in the data active = fluorescence intensity above about 16000; inconclusive = no clear call, values can overlap the other calls
Active calls of the source: *; ? = inconclusive; . = not tested or not shown; + = active, no number. Rule as the data show it, unless noted: active = inhibition above about 30%; inconclusive = no clear call, values can overlap the other calls; inactive = below that.

SMILES	Anthrax LF inh2	BoNT A protease	MazF activator	PriA SSB inh	BoNT-F LC inh	Autofluor counter
COCC(=O)N(CCc1cccs1)Cc1ccoc1	.	.	.	-7	.	.
C=CCOc1ccc(/C=N/NC(=O)CC(=O)NC2CCCCC2)cc1	6	1	514*	.	-26	3818
O=c1[nH]cnc2c1sc(=S)n2-c1ccccc1	-2	2	10	-7	2	22624*
O=C(NCC1(O)CCCC1)c1c(F)cccc1Cl	.	.	.	-9	.	.
CCn1cc(C=C2C(=O)c3ccccc3C2=O)c2ccccc21	34*	70*	+	0	19	3399
CN(C)c1ncc(S(=O)(=O)c2ccccc2)c(N)n1	0	0	-27	8	-4	1961
O=C(O)Cc1ccc(O)c2ncccc12	.	.	.	87*	.	.
CCOc1ccccc1NC(=O)Cn1nc2c(N3CCN(c4ccccc4C)CC3)nccn2c1=O	.	.	.	-6	.	.
COc1ccc(-c2nc(CS(=O)CC(=O)N3CCCC3)c(C)o2)cc1 (configuration not stated)	0	0	11	-12	-4	5246
CCOC(=O)c1[nH]c(C)c(C(=O)N(C)Cc2ccccc2)c1C	2	3	-7	7	1	18491*
CC(=O)Nc1ccc(Oc2cnc3ccccc3n2)cc1	0	0	-5	-3	1	24151*
O=C(Nc1cccc(Cl)c1)N1CCSc2cc(Cl)ccc21	-6	1	-14	-27	3	19711*
COc1cccc(-c2ccc(=O)n(CCCC(=O)NCCc3ccccc3)n2)c1	.	.	.	-4	.	.
O=C(NCC1CCN(C(=O)COc2ccccc2)CC1)c1cncc(Br)c1	.	.	.	-5	.	.
c1ccc(C2OC3c4cccc5cccc(c45)C3N2c2ccccc2)cc1 (configuration not stated)	-4	?	-5	0	-4	22884*
CC(=NCc1cccnc1)c1c(O)n(C2CCCCC2)c(=O)[nH]c1=O	-2	?	-5	-2	-1	22369*
CCOc1ccc(-c2csc(-n3nc(C)cc3NC(=O)c3ccccc3C)n2)cc1	.	.	.	4	.	.
COc1ccc(N(Cc2cc3ccccc3[nH]c2=O)S(C)(=O)=O)cc1	-2	0	3	-11	6	6388
CSc1ccc(CNC(=O)C2CCc3nn(C)c(=O)cc3C2)cc1 (configuration not stated)	.	.	.	2	.	.
Nc1nc(Cc2ccccc2)cs1	.	.	.	3	.	.
Cc1ccc(-n2ncc3c(C)nn(CC(=O)Nc4ccc5c(c4)OCCO5)c(=O)c32)c(C)c1	.	.	.	2	.	.
CC1Oc2ccccc2N(Cc2nc(-c3ccc(OCc4ccccc4)cc3)no2)C1=O (configuration not stated)	.	.	.	0	.	.
COc1cc(NC(=O)NC2(C(F)(F)F)Oc3ccccc3O2)ncn1	.	.	.	-3	.	.
Cc1ccc2cc(CN(CC3CCCO3)S(=O)(=O)c3ccccc3)c3nnnn3c2c1 (configuration not stated)	-6	10	-2	-16	10	17821*
CCOC(=O)c1ccc2nc(NC(=O)/C=C\c3cc(OC)c(OC)c(OC)c3)sc2c1	.	.	.	-2	.	.
SMILES	Anthrax LF inh2	BoNT A protease	MazF activator	PriA SSB inh	BoNT-F LC inh	Autofluor counter
Cc1ccccc1Nc1ccc([N+](=O)[O-])c2nonc12	.	.	.	76	.	.
CCC(NCC(O)CN(c1ccc(OC)cc1)S(=O)(=O)c1ccc(Cl)cc1)C(=O)O (configuration not stated)	.	.	.	-1	.	.
COc1ccc(C=C2C=C(C(C)(C)C)C(=O)C(C(C)(C)C)=C2)cc1OC	24	86*	10	-7	25	4135
CCOc1ccc(NC(=O)c2snnc2C)c([N+](=O)[O-])c1	.	.	.	52*	.	.
COc1ccccc1Cc1noc(C2CN(C(=O)c3cc(C)cs3)C2)n1	.	.	.	9	.	.
CN1/C(=C/c2cccc[n+]2CCO)Sc2ccccc21	3	-3	-32	-15	-24	4024
CN(C)c1ccc(C2NCCS2)cc1 (configuration not stated)	-4	0	4	9	-3	22912*
Cc1cc(SCC#N)nc2ccccc12	-2	0	-8	-7	-1	3080
Cc1cc(NC(=O)NCCCSc2nc3ccccc3o2)no1	.	.	.	5	.	.
CCCC(c1nnnn1CCOC)N(Cc1cc2cc(C)c(C)cc2[nH]c1=O)CC1CCCO1 (configuration not stated)	1	0	7	-15	-1	16616*
CC(=O)Nc1ccc(NC(=O)c2ccccc2N(C)S(C)(=O)=O)cc1	-2	-4	-2	-17	-9	24126*
Cc1ccccc1Cn1c(=O)n(CCCC(=O)NCc2ccco2)c(=O)c2sccc21	-1	0	-9	-5	2	3128
O=C(NCCc1ccccc1F)C1CCCN1S(=O)(=O)c1ccc2ccccc2c1 (configuration not stated)	-4	0	-5	-10	-3	20558*
COc1ccc(-c2cn3c(C(=O)NCc4ccco4)csc3n2)cc1	.	.	.	5	.	.
CCOc1ccc(NCC(=O)Nc2ccc(Cl)cc2C)cc1	-11	1	8	-8	-21	19405*
COc1ccc(NC(=O)CSc2nc(O)c(Cc3ccccc3)c(=O)[nH]2)cc1	-1	?	6	-10	1	23050*
Cc1cc(-c2ccco2)c(C#N)c2nc3ccccc3n12	3	1	+	-14	-14	3064
COC(=O)NC1CCS(=O)(=O)C1 (configuration not stated)	-4	?	-1	-1	-7	17672*
CCOc1ccc(NC(=S)C(=C([O-])c2ccc(C)c([N+](=O)[O-])c2)[n+]2ccccc2)cc1	.	.	.	6	.	.
COc1ccccc1C1C(C(=O)NCc2ccccc2)=C(C)Nc2ncnn21 (configuration not stated)	-10	0	3	-4	-2	5946
CN(C)S(=O)(=O)c1ccc(C(=O)NCCOc2ccc(F)cc2)cc1	-3	-5	3	-23	-7	24248*
COc1cc(C(=O)NN=C(Cc2ncc[nH]2)c2ccccc2)cc(OC)c1OC	.	.	.	11	.	.
CC1CCN(C(=O)c2cc3nc(-c4ccccc4)cc(-c4ccccc4)n3n2)CC1	0	-2	-13	-43	-2	20793*
O=C(CSc1nccn1-c1ccc([N+](=O)[O-])cc1)Nc1ccc(Cl)c(Cl)c1	.	.	.	36*	.	.
CCCNC(=O)COc1ccc(S(=O)(=O)Nc2ccc(C)cc2)cc1	-1	2	-4	-1	2	22233*
SMILES	Anthrax LF inh2	BoNT A protease	MazF activator	PriA SSB inh	BoNT-F LC inh	Autofluor counter
Cn1cc(C(=O)N2CCC[C@H](Cc3nc(-c4cnccn4)no3)C2)nn1	.	.	.	-4	.	.
O=C(Cc1ccc(-n2c(=O)[nH]c3ccsc3c2=O)cc1)N1CCC(N2CCCCC2)CC1	.	.	.	-3	.	.
Nc1ccc(-c2ccccc2)cc1	.	-2	-1	-7	.	.
COC(=O)c1c(NC(=O)c2nc3ccccc3s2)sc2c1CC(C)(C)NC2(C)C	-9	-1	53*	-11	-5	4194
CCCn1c(O)c(/C=C2\C=NN=C2c2ccccc2)sc1=S	0	-3	11	.	-8	25085*
CN(C)c1ccc(NC(=O)COC(=O)CCC(=O)c2ccc(F)cc2)cc1	-3	-1	3	4	-6	21300*
CC1(NC(=O)COc2ccccc2-c2ccccc2)CCS(=O)(=O)C1 (configuration not stated)	-5	0	1	-8	-4	16681*
COc1ccc2c(c1)C(=NN)c1cc(OC)ccc1-2	-6	-2	0	47*	-19	12791
Cc1nc(NC2CCCCC2)c2nnn(Cc3ccccc3Cl)c2n1	1	1	-12	-25	-22	4237
COc1ccc(Cl)cc1S(=O)(=O)NCc1ccc(C(O)c2cccs2)s1 (configuration not stated)	.	.	.	-16	.	.
COc1ccc(N2C(=O)c3ccccc3NC23C(=O)N(C)c2ccccc23)cc1 (configuration not stated)	-2	-4	5	-27	-4	17048*
CCSc1cc(C)nc2c(-c3ccc(Cl)cc3)c(C)nn12	1	-3	-22	-16	-4	20908*
Cc1cc(C)n(CCNC(=O)NCCOc2ccccc2)n1	.	.	.	-12	.	.
O=C(Cc1csc(NC(=O)Nc2ccccc2)n1)Nc1ccccc1Oc1ccccc1	.	.	.	17	.	.
